Results filed as inconclusive are left out. The source holds several records for some structures; these can differ, active in one and inactive in another. Calls of active or inactive are those of the source. Rule for the calls: active = hit-call score of the fitted dose curve at least 0.9, where 1 is the maximum; inconclusive = response in the unintended direction; inactive = score below 0.9.
These compounds were tested against Oxysterols receptor LXR-alpha (Homo sapiens) (UniProt Q13133) (assay: ATG_LXRa_TRANS: Attagene TRANS-FACTORIAL HepG2 Assay for human Liver X Receptor alpha (LXRa) (AID 2282980)). Conditions: HepG2 Attagene TRANS reporter, LXRa transactivation.
Oxysterols receptor LXR-alpha (Homo sapiens), sequence (Q13133 whole entry, looked up, the tested form may be a part): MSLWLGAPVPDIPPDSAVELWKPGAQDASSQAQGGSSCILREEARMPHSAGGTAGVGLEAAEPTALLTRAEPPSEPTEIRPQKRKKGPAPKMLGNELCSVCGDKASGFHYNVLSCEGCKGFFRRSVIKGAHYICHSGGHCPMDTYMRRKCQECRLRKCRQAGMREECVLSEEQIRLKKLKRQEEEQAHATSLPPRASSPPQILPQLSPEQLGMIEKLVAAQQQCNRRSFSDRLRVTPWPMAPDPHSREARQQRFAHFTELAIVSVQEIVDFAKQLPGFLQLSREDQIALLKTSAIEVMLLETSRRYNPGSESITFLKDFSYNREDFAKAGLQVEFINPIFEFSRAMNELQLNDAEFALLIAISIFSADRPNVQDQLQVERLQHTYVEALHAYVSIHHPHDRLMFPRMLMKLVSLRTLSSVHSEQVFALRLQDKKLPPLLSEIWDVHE
Method in brief: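 Read-out: reporter transcript levels by RT-PCR plus capillary electrophoresis, fluorescence intensity. Transiently transfected HepG2, exogenous NR-GAL4 chimera, GAL4-UAS reporters; 24 h compound exposure. Activity = increase over DMSO negative control.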

SMILES | outcome | AC50
N#CN=C(N)N | inactive | –
CCC(=O)C(CC(C)N(C)C)(c1ccccc1)c1ccccc1 (stereo not given) | inactive | –
CCc1ccccc1C | inactive | –
CCNc1nc(NC(C)(C)C)nc(SC)n1 | inactive | –
CCOP(=S)(OCC)SCCS(=O)(=O)CC | inactive | –
CC(=O)[O][Hg][c]1ccccc1 | inactive | –
CCOP(OCC)OCC | inactive | –
C=C(C)C#N | inactive | –
Fc1ccc(C2(Cn3cncn3)OC2c2ccccc2Cl)cc1 (stereo not given) | inactive | –
CCC(C)(C)c1ccc(O)c(C(C)(C)CC)c1 | – | 9.67 µM (active)
CC1(C)CCC(Cc2ccc(Cl)cc2)C1(O)Cn1cncn1 (stereo not given) | inactive | –
O=C1CCCN1 | inactive | –
CCCCP(CCCC)CCCC | inactive | –
COS(=O)(=O)c1ccc(C)cc1 | inactive | –
CC(=[OH+])/C=C(/C)[O-].CC(=[OH+])/C=C(/C)[O-].CC(=[OH+])/C=C(/C)[O-].[Fe] | inactive | –
CC(C)(c1ccccc1)c1ccc(O)c(C(C)(C)c2ccccc2)c1 | inactive | –
O=C(Cl)c1ccc(Cl)cc1 | inactive | –
C[C@@H]1C[C@@H]([C@H](O)CC2CC(=O)NC(=O)C2)C(=O)[C@@H](C)C1 | inactive | –
O=C1C2(Cl)C3(Cl)C4(Cl)C(Cl)(Cl)C5(Cl)C3(Cl)C1(Cl)C5(Cl)C24Cl (stereo not given) | inactive | –
ClCc1cccnc1 | inactive | –
ClC1=C(Cl)[C@]2(Cl)[C@@H]3[C@@H](Cl)[C@@H](Cl)C[C@@H]3[C@@]1(Cl)C2(Cl)Cl | inactive | –
CN(C)P(=O)(N(C)C)N(C)C | inactive | –
CCN1CCC2(CC1)COc1cc3c(cc12)N(C(=O)c1ccc(-c2ccc(-c4nnc(C)o4)cc2C)cc1)CC3 | inactive | –
O=C(O)C(F)(F)C(F)(F)C(F)(F)C(F)(F)C(F)(F)C(F)(F)C(F)(F)C(F)(F)C(F)(F)C(F)(F)F | inactive | 57.2 µM (active)
CC(C)c1ccc(CO)cc1 | inactive | –
CCC(C)c1cccc(C(C)CC)c1O (stereo not given) | – | 14.3 µM (active)
Oc1cccc2cccnc12 | inactive | –
CC(C)C1CCC(Cc2ccc(Cl)cc2)C1(O)Cn1cncn1 (stereo not given) | inactive | –

Each compound was assayed against Oxysterols receptor LXR-beta (Homo sapiens) (UniProt P55055) (assay: ATG_LXRb_TRANS: Attagene TRANS-FACTORIAL HepG2 Assay for human Liver X Receptor beta (LXRb) (AID 2282981)). Conditions: HepG2 Attagene TRANS GAL4-LXRb reporter, mRNA.
Oxysterols receptor LXR-beta (Homo sapiens), sequence (P55055 whole entry, looked up, the tested form may be a part): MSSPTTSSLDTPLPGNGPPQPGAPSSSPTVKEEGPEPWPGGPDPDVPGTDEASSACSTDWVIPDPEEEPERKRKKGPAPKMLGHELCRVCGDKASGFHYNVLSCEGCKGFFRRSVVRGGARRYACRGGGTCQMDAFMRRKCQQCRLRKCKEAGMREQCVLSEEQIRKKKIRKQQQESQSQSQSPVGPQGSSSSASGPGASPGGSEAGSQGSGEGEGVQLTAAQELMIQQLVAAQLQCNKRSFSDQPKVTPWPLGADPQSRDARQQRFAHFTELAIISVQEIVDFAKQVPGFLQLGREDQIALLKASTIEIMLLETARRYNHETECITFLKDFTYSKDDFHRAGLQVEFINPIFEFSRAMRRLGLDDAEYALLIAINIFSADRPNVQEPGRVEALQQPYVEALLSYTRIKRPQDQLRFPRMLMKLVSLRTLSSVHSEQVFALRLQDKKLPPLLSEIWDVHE
Method in brief: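 Measures induction of a Gal4-driven reporter transcript in HepG2 cells expressing an exogenous LXRb-Gal4 fusion. Cells are exposed to compound for 24 h before RNA isolation and RT-PCR with capillary electrophoresis detection.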

SMILES | outcome | AC50
CCC(=O)C(CC(C)N(C)C)(c1ccccc1)c1ccccc1 (stereo not given) | inactive | –
CCc1ccccc1C | inactive | –
CCNc1nc(NC(C)(C)C)nc(SC)n1 | inactive | –
CCOP(=S)(OCC)SCCS(=O)(=O)CC | inactive | –
CC(=O)[O][Hg][c]1ccccc1 | inactive | –
CCOP(OCC)OCC | inactive | –
O=C(O)C(F)(F)C(F)(F)C(F)(F)C(F)(F)C(F)(F)C(F)(F)F | inactive | –
CCC(C)(C)c1ccc(O)c(C(C)(C)CC)c1 | – | 23.6 µM (active)
CN(C)N=O | inactive | –
CCN(CC)C(=O)Cl | inactive | –
CC1(C)CCC(Cc2ccc(Cl)cc2)C1(O)Cn1cncn1 (stereo not given) | inactive | –
CCCCP(CCCC)CCCC | inactive | –
Clc1ccc(C2(Cn3cncn3)CC(Br)CO2)c(Cl)c1 (stereo not given) | inactive | –
CC(=O)OC(c1ccccc1)C(Cl)(Cl)Cl (stereo not given) | inactive | –
CC(=[OH+])/C=C(/C)[O-].CC(=[OH+])/C=C(/C)[O-].CC(=[OH+])/C=C(/C)[O-].[Fe] | inactive | –

SMILES | outcome | AC50
c1cc[c]([Hg][c]2ccccc2)cc1 | inactive | –
O=C(Cl)c1ccc(Cl)cc1 | inactive | –
C[C@@H]1C[C@@H]([C@H](O)CC2CC(=O)NC(=O)C2)C(=O)[C@@H](C)C1 | inactive | –
O=C1C2(Cl)C3(Cl)C4(Cl)C(Cl)(Cl)C5(Cl)C3(Cl)C1(Cl)C5(Cl)C24Cl (stereo not given) | inactive | –
Cl/C=C\C[N+]12CN3CN(CN(C3)C1)C2 | inactive | –
ClCc1cccnc1 | inactive | –
ClC1(Cl)C2(Cl)C3(Cl)C4(Cl)C(Cl)(Cl)C5(Cl)C3(Cl)C1(Cl)C5(Cl)C24Cl (stereo not given) | inactive | –
ClC1=C(Cl)[C@]2(Cl)[C@@H]3[C@@H](Cl)[C@@H](Cl)C[C@@H]3[C@@]1(Cl)C2(Cl)Cl | inactive | –
CN(C)P(=O)(N(C)C)N(C)C | inactive | –
CCN1CCC2(CC1)COc1cc3c(cc12)N(C(=O)c1ccc(-c2ccc(-c4nnc(C)o4)cc2C)cc1)CC3 | – | 1.01 µM (active)
O=C(O)C(F)(F)C(F)(F)C(F)(F)C(F)(F)C(F)(F)C(F)(F)C(F)(F)C(F)(F)C(F)(F)C(F)(F)F | inactive | –
CCC(C)c1cccc(C(C)CC)c1O (stereo not given) | inactive | –
O=C(c1ccccc1)C(Cl)Cl | inactive | –
COC[C@H](C)N(C(=O)CCl)c1c(C)csc1C | inactive | –
Oc1cccc2cccnc12 | inactive | –
CC(C)C1CCC(Cc2ccc(Cl)cc2)C1(O)Cn1cncn1 (stereo not given) | inactive | –

What follows are compounds tested against Hepatocyte nuclear factor 4-alpha (Homo sapiens) (UniProt P41235) (assay: ATG_HNF4a_TRANS: Attagene TRANS-FACTORIAL HepG2 Assay for human Hepatocyte Nuclear Factor 4 alpha (HNF4a) (AID 2282982)). Conditions: HepG2 HNF4a transactivation reporter, mRNA readout.
Hepatocyte nuclear factor 4-alpha (Homo sapiens), sequence (P41235 whole entry, looked up, the tested form may be a part): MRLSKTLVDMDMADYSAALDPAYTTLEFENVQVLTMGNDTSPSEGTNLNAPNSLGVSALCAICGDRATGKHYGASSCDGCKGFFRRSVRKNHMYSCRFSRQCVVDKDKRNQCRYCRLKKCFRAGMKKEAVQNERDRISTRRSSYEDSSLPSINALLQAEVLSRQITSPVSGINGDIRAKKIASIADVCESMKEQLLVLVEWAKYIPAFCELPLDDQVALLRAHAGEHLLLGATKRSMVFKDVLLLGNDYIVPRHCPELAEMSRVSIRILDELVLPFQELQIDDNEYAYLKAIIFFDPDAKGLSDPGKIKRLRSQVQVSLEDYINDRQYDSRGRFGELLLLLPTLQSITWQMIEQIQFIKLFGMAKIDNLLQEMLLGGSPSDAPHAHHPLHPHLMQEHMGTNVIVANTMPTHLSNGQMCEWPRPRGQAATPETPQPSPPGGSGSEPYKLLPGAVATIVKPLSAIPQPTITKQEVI
Method in brief: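 In this trans-factorial format, a chimeric HNF4a-GAL4 fusion drives a GAL4-UAS reporter in transfected HepG2 liver cells. After 24 h treatment, reporter mRNA induction is measured by RT-PCR with capillary electrophoresis, relative to DMSO.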

SMILES | outcome
N#CN=C(N)N | inactive
CCc1ccccc1C | inactive
CCOP(OCC)OCC | inactive
C=C(C)C#N | inactive
O=C(O)C(F)(F)C(F)(F)C(F)(F)C(F)(F)C(F)(F)C(F)(F)F | inactive
CCC(C)(C)c1ccc(O)c(C(C)(C)CC)c1 | inactive
CN(C)N=O | inactive
CCN(CC)C(=O)Cl | inactive
CCCCP(CCCC)CCCC | inactive
COS(=O)(=O)c1ccc(C)cc1 | inactive
Clc1ccc(C2(Cn3cncn3)CC(Br)CO2)c(Cl)c1 (stereo not given) | inactive
CC(=[OH+])/C=C(/C)[O-].CC(=[OH+])/C=C(/C)[O-].CC(=[OH+])/C=C(/C)[O-].[Fe] | inactive
c1cc[c]([Hg][c]2ccccc2)cc1 | inactive
C[C@@H]1C[C@@H]([C@H](O)CC2CC(=O)NC(=O)C2)C(=O)[C@@H](C)C1 | inactive
O=C1C2(Cl)C3(Cl)C4(Cl)C(Cl)(Cl)C5(Cl)C3(Cl)C1(Cl)C5(Cl)C24Cl (stereo not given) | inactive
Cl/C=C\C[N+]12CN3CN(CN(C3)C1)C2 | inactive
ClCc1cccnc1 | inactive
CN(C)P(=O)(N(C)C)N(C)C | inactive
O=C(O)C(F)(F)C(F)(F)C(F)(F)C(F)(F)C(F)(F)C(F)(F)C(F)(F)C(F)(F)C(F)(F)C(F)(F)F | inactive
CCC(C)c1cccc(C(C)CC)c1O (stereo not given) | inactive
O=C(c1ccccc1)C(Cl)Cl | inactive
Oc1cccc2cccnc12 | inactive

Source: PubChem BioAssay (EPA / NIEHS)
